In PubChem BioAssay (EPA / NIEHS):
Results filed as inconclusive are left out. The source made the active and inactive calls. Rule for the calls, unless noted: active = hit-call score of the fitted dose curve at least 0.9, where 1 is the maximum; inconclusive = response in the unintended direction; inactive = score below 0.9.

What was measured:
[1] = Tanguay_ZF_120hpf_JAW_legacy: (Legacy) Oregon State University Tanguay Lab 120 Hour Post-fertilization zebrafish Assay for Jaw Malformation (AID 2283638);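 for AC50: active means more embryos with jaw malformation than DMSO controls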
In short: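 Dechorionated Tropical 5D wild-type zebrafish embryos, one per well, exposed statically from 6 hpf to 120 hpf at 28C in 0.64% DMSO. Jaw malformation was scored by brightfield microscopy as present or absent. It was not scored in dead embryos.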

[2] = Tanguay_ZF_120hpf_OTIC_legacy: (Legacy) Oregon State University Tanguay Lab 120 Hour Post-fertilization zebrafish Assay for Otic Vesicle Malformation (AID 2283639)
In short: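 Embryos from 5D wild-type adults exposed in plates; DMSO 0.64% v/v final. Sealed, light-protected, 28C, static to 120 hpf. Otic vesicle malformation recorded as binary endpoint; gain-of-signal fitted vs DMSO.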

[3] = Tanguay_ZF_120hpf_PE_legacy: (Legacy) Oregon State University Tanguay Lab 120 Hour Post-fertilization zebrafish Assay for Pericardial Edema (AID 2283640)
In short: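 Tropical 5D wild-type zebrafish embryos were statically exposed until 120 hpf at 28C, with 0.64% DMSO final. Pericardial edema was scored by brightfield as present or absent; endpoints were not scored in dead embryos.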

[4] = Tanguay_ZF_120hpf_BRAI_legacy: (Legacy) Oregon State University Tanguay Lab 120 Hour Post-fertilization zebrafish Assay for Brain Malformation (AID 2283641)
In short: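 Tropical 5D wild-type zebrafish embryos exposed statically until 120 hpf at 28C, 0.64% DMSO final, sealed and dark. Brain malformation scored present/absent by brightfield at 120 hpf; dead embryos excluded. Trimethyltin chloride 5uM positive control.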

[5] = Tanguay_ZF_120hpf_SOMI_legacy: (Legacy) Oregon State University Tanguay Lab 120 Hour Post-fertilization zebrafish Assay for Somite Malformation (AID 2283647)
In short: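 Dechorionated Tropical 5D wild-type zebrafish embryos, one per well from 6 hpf, statically exposed at 28C to 120 hpf in 0.64% DMSO; somite malformation scored present/absent by brightfield; trimethyltin 5 uM positive control; dead embryos not scored.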

[6] = Tanguay_ZF_120hpf_CFIN_legacy: (Legacy) Oregon State University Tanguay Lab 120 Hour Post-fertilization zebrafish Assay for Caudal Fin Malformation (AID 2283649)
In short: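 Dechorionated Tropical 5D wild-type embryos, one per well from 6 hpf, static exposure to 120 hpf at 28C in 0.64% DMSO. Caudal fin malformation scored by brightfield as present/absent; not scored in dead embryos.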

[7] = Tanguay_ZF_120hpf_PIG_legacy: (Legacy) Oregon State University Tanguay Lab 120 Hour Post-fertilization zebrafish Assay for Pigmentation Malformation (AID 2283650)
In short: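 Pronase dechorionation at 4 hpf; embryos plated at 6 hpf, one per well; static exposure, sealed and foil-covered, 28C, to 120 hpf; pigmentation read by brightfield, binary; DMSO 0.64% baseline, 5uM trimethyltin chloride positive control.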

[8] = Tanguay_ZF_120hpf_CIRC_legacy: (Legacy) Oregon State University Tanguay Lab 120 Hour Post-fertilization zebrafish Assay for Circulatory Malformation (AID 2283651)
In short: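 Read-out: presence or absence of circulatory malformation at 120 hpf, scored by brightfield microscopy, fitted in the gain-of-signal direction against DMSO baseline. Wild-type 5D larvae were exposed from 6 hpf after enzymatic chorion removal.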

[9] = Tanguay_ZF_120hpf_SWIM_legacy: (Legacy) Oregon State University Tanguay Lab 120 Hour Post-fertilization zebrafish Assay for Swim Bladder Malformation (AID 2283654);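 note: swim bladder malformation in each larva scored yes or no under brightfield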
In short: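 Embryos lacking chorions were exposed individually and statically to test chemical from 6 to 120 hpf at 28C, with 0.64% DMSO as vehicle. At 120 hpf, swim bladder malformation was recorded as present or absent by brightfield microscopy.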

[10] = Tanguay_ZF_120hpf_TRUN_legacy: (Legacy) Oregon State University Tanguay Lab 120 Hour Post-fertilization zebrafish Assay for Truncated Body (AID 2283655)
In short: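 Dechorionated Tropical 5D wild-type embryos placed singly from 6 hpf and statically exposed to 120 hpf at 28C, final DMSO 0.64%. Truncated body scored as present/absent by brightfield; not scored in dead embryos.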

[11] = Tanguay_ZF_120hpf_NC_legacy: (Legacy) Oregon State University Tanguay Lab 120 Hour Post-fertilization zebrafish Assay for Notochord and Tail Malformation (AID 2283656)
In short: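 Dechorionated Tropical 5D wild-type zebrafish embryos, one per well from 6 hpf, statically exposed to 120 hpf at 28C in 0.64% DMSO final. Notochord distortion scored present/absent by brightfield; dead embryos excluded.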

[12] = test system: Thyroperoxidase (TPO), gene 54314; assay: CCTE_Simmons_AUR_rTPO: CCTE's Amplex UltraRed Assay for Thyroperoxidase (TPO) Inhibition, Simmons Lab (AID 2283662);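 note: potency for loss of signal meaning inhibition of peroxidase activity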
In short: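 Rat thyroid microsomes (5 ug protein) with 25 uM Amplex UltraRed and 300 uM H2O2 in 200 mM phosphate buffer, 30 min at 37C in dark; fluorescence 544/590 nm. Eight concentrations, 5 nM–87.5 uM final, 0.5% DMSO, triplicate biological replicates.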

[13] = Tanguay_ZF_120hpf_PFIN_legacy: (Legacy) Oregon State University Tanguay Lab 120 Hour Post-fertilization zebrafish Assay for Pectoral Fin Malformation (AID 2283648);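 note: each larva judged yes or no for fin defect by brightfield with dead larvae skipped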
In short: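 5D WT zebrafish; pronase dechorionation 4 hpf; 1 embryo/well at 6 hpf; static exposure to 120 hpf, 28C, sealed, foil-covered; final DMSO 0.64% v/v; 5 uM trimethyltin chloride positive control; fin defect scored yes/no.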

[14] = read-out: ABC Transporter (ABCB1), ABCB1 (gene 5243); assay: CLD_ABCB1_6hr: CellzDirect (CLD) Gene Expression Assay for ABC Transporter (ABCB1) at 6 hours (AID 2283659);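 note: hits raise ABCB1 transcript above the DMSO vehicle baseline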
In short: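 Primary human hepatocytes (two donor preparations) dosed daily for two days with chemicals at multiple concentrations, 0.2% DMSO vehicle; harvested 6 h post-dose. ABCB1 mRNA induction quantified by qNPA chemiluminescence; gain-of-signal fitted versus DMSO.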

[15] = read-out: xenobiotic metabolism (CYP1A1), CYP1A1 (gene 1543); assay: CLD_CYP1A1_6hr: CellzDirect (CLD) Gene Expression Assay for xenobiotic metabolism (CYP1A1) at 6 hours (AID 2283661);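 note: potency for transcript induction above DMSO vehicle baseline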
In short: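 Primary human hepatocytes from two donors, compound versus 0.2% DMSO vehicle. CYP1A1 mRNA measured 6 h after dosing by quantitative nuclease protection assay with chemiluminescent read-out; induction fitted relative to DMSO, cytotoxicity flagged by microscopy.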

[16] = read-out: xenobiotic metabolism (CYP1A2), CYP1A2 (gene 1544); assay: CLD_CYP1A2_6hr: CellzDirect (CLD) Gene Expression Assay for xenobiotic metabolism (CYP1A2) at 6 hours (AID 2283663);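 note: potency is for induction meaning a rise in mRNA above DMSO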
In short: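 Primary human hepatocytes from two donor preparations, dosed daily with multiple concentrations in 0.2% DMSO and harvested at 6 h. CYP1A2 mRNA induction measured by chemiluminescent qNPA, gain of signal fitted against DMSO; cytotoxicity flagged morphologically.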

[17] = read-out: solute carrier (SLC22A6), SLC22A6 (gene 9356); assay: LTEA_HepaRG_SLC22A6: Life Technologies and Expression Analysis (LTEA) Assay for solute carrier (SLC22A6) using HepaRG (AID 2283653; active = hit-call score of the fitted dose curve at least 0.9, where 1 is the maximum; inactive = score below 0.9); details: mRNA level, 48 h; actives raise or lower the signal
In short: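 Differentiated HepaRG cells exposed 48 h in serum-free induction medium to 8 half-log concentrations, top 100 uM, in 0.5% DMSO; SLC22A6 mRNA by Fluidigm qRT-PCR normalized to ACTB, GAPDH, POLR2A, fitted bidirectionally versus DMSO.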

[18] = read-out: solute carrier (SLC10A1), SLC10A1 (gene 6554); assay: LTEA_HepaRG_SLC10A1: Life Technologies and Expression Analysis (LTEA) Assay for solute carrier (SLC10A1) using HepaRG (AID 2283657; active = hit-call score of the fitted dose curve at least 0.9, where 1 is the maximum; inactive = score below 0.9); details: mRNA level, 48 h; actives raise or lower the signal
In short: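 Transcript levels were measured by qRT-PCR after human HepaRG cells received test chemical for 48 hours, up to 100 uM in half-log dilutions. Values come from bidirectional concentration-response fitting relative to 0.5% DMSO vehicle.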

[19] = read-out: matrix metalloproteinase-1 (MMP1), MMP1 (gene 4312); assay: LTEA_HepaRG_MMP1: Life Technologies and Expression Analysis (LTEA) Assay for matrix metalloproteinase-1 (MMP1) using HepaRG (AID 2283658; active = hit-call score of the fitted dose curve at least 0.9, where 1 is the maximum; inactive = score below 0.9); details: mRNA level, 48 h; actives raise or lower the signal
In short: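 Differentiated human HepaRG cells, 48 h post-plating in serum-free induction medium, were exposed 48 h to eight half-log concentrations topping at 100 uM in 0.5% DMSO, duplicate. MMP1 mRNA measured by Fluidigm TaqMan qRT-PCR, normalized to ACTB, GAPDH, POLR2A; bidirectional fits versus DMSO.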

Measured: AC50

Oc1c(Cl)c(Cl)c(Cl)c(Cl)c1Cl
active: [12] 8.93 µM
not listed: [13] | [14] | [15] | [16] | [17] | [18] | [19]
inactive: all other assays above

C=CC(=O)NCNC(=O)C=C
inactive: [1] | [2] | [4] | [5] | [6] | [7] | [9] | [10] | [11]

CCOCCOC(C)=O
inactive: [1] | [2] | [4] | [5] | [6] | [7] | [9] | [10] | [11]

Cc1cc2c3c(c1)C(c1ccccc1)=N[C@@H](NC(=O)c1ccncc1)C(=O)N3CC2
inactive: [1] | [2] | [3] | [4] | [5] | [6] | [7] | [10] | [11]

CO/C=C(/C(=O)OC)c1ccccc1COc1cccc(C(F)(F)F)n1
inactive: [11]
active: [1] 2.66 µM | [2] 12.7 µM | [4] 3.77 µM | [5] 18.1 µM | [6] 9.15 µM | [7] 19.7 µM | [9] 14.5 µM | [10] 7.84 µM

CCCCCCCCOC(=O)c1ccccc1C(=O)OCCCCCCCC
active: [12] 11.8 µM
inactive: [1] | [2] | [4] | [5] | [6] | [7] | [9] | [10] | [11]

C=CC(N)=O
inactive: [1] | [2] | [4] | [5] | [6] | [7] | [8] | [9] | [11]

O=C(NC(=O)c1c(F)cccc1F)Nc1cc(Cl)c(OC(F)(F)C(F)F)c(Cl)c1
active: [12] 20.7 µM
inactive: [1] | [2] | [3] | [4] | [5] | [13] | [6] | [8] | [10] | [11]

Cc1cc(-c2ccc(N)c(C)c2)ccc1N
inactive: [1] | [2] | [3] | [4] | [5] | [6] | [7] | [9] | [10] | [11]

CC(c1ccc(O)cc1)(c1ccc(O)cc1)c1ccc(O)cc1
inactive: [1] | [2] | [4] | [5] | [6] | [7] | [9] | [10] | [11]
active: [12] 1.41 µM

O=C(N[C@H]1CN2CCC1CC2)c1cc2ccoc2cn1
inactive: [1] | [2] | [4] | [5] | [13] | [6] | [7] | [9] | [10] | [11]

CN(C)CCO
inactive: [1] | [2] | [4] | [5] | [6] | [7] | [9] | [10] | [11]

CCNc1nc(NC(C)C)nc(SC)n1
active: [15] 1.42 µM | [16] 0.262 µM
not listed: [8] | [12] | [13] | [17] | [18] | [19]
inactive: all other assays above

O=C(O)C(F)(F)C(F)(F)C(F)(F)C(F)(F)C(F)(F)C(F)(F)C(F)(F)C(F)(F)C(F)(F)F
active: [18] 23.3 µM | [19] 72.2 µM | [12] 22.7 µM
not listed: [3] | [8] | [13] | [14] | [15] | [16]
inactive: all other assays above
